Experiments:
[1] = NFkB reporter suppression in cystic fibrosis bronchial cells – cell-based, uHTS hits, panel, cytotoxicity readout, dose response (AID 624344); conditions: CF bronchial epithelial cells, PAF-induced NFkB reporter inhibition, with PAF, run 1; at 79 µM (top of the series)
[2] = as above; conditions: CF bronchial epithelial cells, PAF-induced NFkB reporter inhibition, with PAF, run 2; at 79 µM (top of the series)
[3] = biological target: Tumor necrosis factor receptor superfamily member 10B (Homo sapiens) (UniProt O14763); assay: viability loss of caspase-8 NB7 cells with TRAIL – with/without TRAIL, luminescence panel, confirmation (AID 651596); conditions: NB7 neuroblastoma + caspase-8, TRAIL sensitization, NB7 Caspase-8, with TRAIL, mean of runs, at 10 µM, stronger effect = higher value
[4] = as above; conditions: NB7 neuroblastoma + caspase-8, without TRAIL, NB7 Caspase-8, without TRAIL, mean of runs, at 10 µM

Sequence of Tumor necrosis factor receptor superfamily member 10B (Homo sapiens) (O14763 whole entry, looked up): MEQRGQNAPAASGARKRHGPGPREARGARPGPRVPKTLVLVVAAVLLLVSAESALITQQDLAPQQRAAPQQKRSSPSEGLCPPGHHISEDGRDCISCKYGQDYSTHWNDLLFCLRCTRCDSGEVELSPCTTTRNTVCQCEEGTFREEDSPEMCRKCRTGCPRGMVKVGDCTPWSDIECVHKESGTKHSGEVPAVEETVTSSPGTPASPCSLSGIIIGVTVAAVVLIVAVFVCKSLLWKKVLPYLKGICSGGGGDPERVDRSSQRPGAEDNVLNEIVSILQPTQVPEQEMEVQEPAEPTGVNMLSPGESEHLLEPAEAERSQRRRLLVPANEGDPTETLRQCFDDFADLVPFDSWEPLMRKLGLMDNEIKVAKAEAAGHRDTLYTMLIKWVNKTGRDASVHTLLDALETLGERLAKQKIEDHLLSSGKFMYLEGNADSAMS

SMILES | inhibition [1] | inhibition [2] | activity [3] | activity [4]
C=C1C(C)C2C(Cc3ccccc3)NC(=O)C23OC(=O)/C=C/C(O)CCCC(C)C/C=C/C3C1O (stereo unspecified) | 104% | 103% | – | –
N#CC1c2ccccc2-n2nncc2CN1Cc1cc(Cl)cc(Cl)c1 (stereo unspecified) | 91.8% | 95.5% | 55.8% | 86.4%
Cc1ccccc1-[n+]1c(-c2ccccc2)cc(-c2ccccc2)cc1-c1ccccc1 | – | – | 75.7% | 64.1%
CC[C@H](C)[C@@H]1NC(=O)CNC(=O)c2csc(n2)[C@H](C(C)(C)O)OC(=O)C(C)(C)[C@H](CCCC(C)(Cl)Cl)OC(=O)c2csc1n2 | – | – | 53.5% | 78.6%
CCOC(=O)[C@]12Cc3ccc(C)cc3[C@H]1N(C1CCCCC1)C(=O)c1cc(OC)ccc12 | – | – | 97.5% | 98%
Cc1cccc(C)c1-n1nnnc1C(CCc1ccccc1)N1CCC(n2c(=O)[nH]c3ccccc32)CC1 (stereo unspecified) | – | – | 90.2% | 82%
CCCCCN1C(=O)c2cc(OC)ccc2[C@@]2(C(=O)OCC)Cc3cc(Cl)ccc3[C@@H]12 | – | – | 87.2% | 92.8%
CC1=CC2OC3CC4OC(=O)C=CC=CC(C(C)O)OCC(O)C5(C)OC5C(=O)OCC2(CC1O)C4(C)C31CO1 (stereo unspecified) | – | – | 93% | 98.3%
CNC(=O)Oc1cccc(-c2cn3cc(Cl)ccc3n2)c1 | – | – | 86.8% | 83%
O=[N+]([O-])c1ccc(Cl)c([N+](=O)[O-])c1 | – | – | -3.27% | 54.8%
CC(=O)OCC12CC(OC(=O)CC(C)C)C(C)=CC1OC1C(O)C(OC(C)=O)C2(C)C12CO2 (stereo unspecified) | – | – | 93% | 97.6%
C[C@]12CCC3C(CCC4=CC(O)CC[C@@]43/C=N/O)C1(O)CCC2C1=CC(=O)OC1 (stereo partly specified) | – | – | 87% | 92.3%

From PubChem BioAssay
